Screening results (PubChem BioAssay)
Nrf2 activator: Nrf2 pathway activation; AREc32 ARE-luciferase reporter (MCF7-derived line), luminescence, 24 h; 410,000 compounds, 0.31% hits; AID 624171; Potency, µM (doses to about 46.1 µM), for the others: at the top dose activation, actives largely listed as activators; further: % of control where 0% means no effect; nearly all actives have a fitted effect of over 65% in size
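ARE-driven firefly luciferase activity in AREc32 cells measured after a 24 hr compound exposure at 37 deg C, using Steady-Glo reagent and a 30 min room-temperature hold.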
Rango dissoc inh: inhibitors of RanGTP-induced Rango-importin beta complex dissociation. 340,000 compounds, 0.071% hits. O95149+P62826. AID 540253. Biochemical FRET Rango-importin beta, RanGTP-induced dissociation. Potency, µM (doses to about 46.1 µM), inactives show at the top dose activity change, negative = inhibition; calls by dose curve; further: % of control where 0% means no effect; nearly all actives have a fitted effect of over 45% in size
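Rango FRET biosensor (snurportin-1 IBB flanked by N-terminal EYFP and C-terminal CFP10) at 0.1 uM, with 0.25 uM importin beta in PBS, 1mM DTT, 0.02% Tween-20, 0.1% BSA. 0.6 uM Ran, 2mM GTP and 0.2 uM RCC1 were then added for 45 min at room temperature. Inhibition read as loss of FRET rise.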
Nrf2 inh: blocks Nrf2 signaling. A549 ARE-Fluc reporter, luciferase luminescence, 18-24 h. Potency, µM (doses to about 46 µM), for inactives: at the top dose activity change, negative = inhibition, hits mostly inhibitors. 360,000 compounds, 2.1% hits. AID 504444; further: on the % scale 0 is the no-effect control and ±100 the full control effect; nearly all actives have a fitted effect of over 60% in size
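Two sequential reads on A549 ARE_Fluc cells exposed to compound for 18-24 h: a CellTiter-Fluor fluorescence read for viability, then a luciferase luminescence read for Nrf2/ARE activity.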
Rango complex inh: prevents formation of the Rango-importin beta complex; Q14974; Rango CFP/YFP FRET sensor + importin beta, 45 min; Potency, µM (top dose mostly 92.2 µM), inactives show at the highest dose inhibition of complex formation; 340,000 compounds, 0.031% hits; calls by dose curve;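 further: 0% = DMSO wells and 100% = buffer wells lacking importin beta; nearly all actives have a fitted effect of over 15% in size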
Target sequence (Q14974 whole entry, looked up): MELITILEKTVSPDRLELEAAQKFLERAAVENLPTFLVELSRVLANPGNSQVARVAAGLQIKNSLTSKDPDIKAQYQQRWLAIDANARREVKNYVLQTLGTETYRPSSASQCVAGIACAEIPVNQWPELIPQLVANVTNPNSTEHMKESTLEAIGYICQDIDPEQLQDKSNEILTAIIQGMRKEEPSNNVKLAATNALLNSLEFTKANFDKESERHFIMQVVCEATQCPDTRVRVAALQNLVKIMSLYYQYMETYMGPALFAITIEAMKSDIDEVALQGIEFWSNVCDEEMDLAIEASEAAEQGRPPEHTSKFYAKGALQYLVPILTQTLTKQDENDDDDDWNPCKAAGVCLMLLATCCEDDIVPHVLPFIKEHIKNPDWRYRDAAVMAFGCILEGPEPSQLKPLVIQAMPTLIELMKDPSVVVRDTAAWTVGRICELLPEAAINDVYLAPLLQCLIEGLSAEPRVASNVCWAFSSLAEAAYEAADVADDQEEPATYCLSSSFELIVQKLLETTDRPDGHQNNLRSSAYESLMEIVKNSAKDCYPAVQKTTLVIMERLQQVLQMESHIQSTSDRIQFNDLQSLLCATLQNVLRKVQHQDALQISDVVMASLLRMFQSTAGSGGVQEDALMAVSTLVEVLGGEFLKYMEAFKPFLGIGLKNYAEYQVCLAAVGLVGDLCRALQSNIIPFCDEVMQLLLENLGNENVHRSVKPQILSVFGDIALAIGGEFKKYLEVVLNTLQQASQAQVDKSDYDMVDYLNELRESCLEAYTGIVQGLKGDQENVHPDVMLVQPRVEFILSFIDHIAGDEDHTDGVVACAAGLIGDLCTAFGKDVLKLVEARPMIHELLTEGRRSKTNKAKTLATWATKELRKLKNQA
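Inhibition scored from the CFP 486 nm/YFP 530 nm FRET ratio 45 min after adding 0.125 microM importin beta to 50 nM Rango biosensor preincubated 5 min with compound (room temperature, PBS with DTT, Tween-20, BSA). No-importin wells as positive control.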
A549 viability: counter-screen for Nrf2 inhibitors: cytotoxicity in A549 cells; A549 ARE-Fluc cells, CellTiter-Fluor viability, 18-24 h; Potency, µM (titrated, usually from 46 µM), for the others: top-dose activity change, negative = cytotoxicity, hits mostly inhibitors; 390,000 compounds, 0.16% hits; AID 504648; further: on the % scale 0 is the no-effect control and ±100 the full control effect
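A549 ARE-Fluc cells in 5% FBS OPTI-MEM, 5000 cells/well, rested 2 h then exposed to compounds in concentration-response for 18-24 h at 37 °C. Viability by CellTiter-Fluor fluorescence (Ex 405/Em 525) after 30 min; luciferase luminescence (BugLite, 15 min, RT) read afterwards.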
An asterisk follows results filed as active; ? = inconclusive; / = no result shown; [ ] = dose if it differs, or a comment. Only some compounds are listed: those with a hit (about 2.3% of all), similar ones and a draw of the others. Unless noted, the call rests on the fitted dose curve; in most records, active means well fitted curve in the direction sought with a large enough effect; inconclusive means small, poorly fitted or top-dose-only effect, or another doubt; inactive means no such curve, though single readings can be large; an effect the other way counts as inactive or inconclusive. Potency means the concentration at half of the fitted maximal effect.

SMILES | Nrf2 activator | Rango dissoc inh | Nrf2 inh | Rango complex inh | A549 viability
COc1cc(NC(=O)CCN2CCN(c3ccccc3)CC2)cc(OC)c1 | / | / | 3.2% | / | 0.0%
O=C(NCCC1=CCCCC1)c1ccc(=O)oc1 | 13.4% | 4.4% | ? | -2.2% | -19.4%
CCOC(=O)C1CCCN(C(=O)c2ccc3c(c2)sc2nc(-c4cccc(OC)c4)cn23)C1 (centres undefined) | 4.0% | / | 16.4µM* | / | -6.9%
Cc1ccc(-n2c(Cc3ccccc3)n[nH]c2=S)c(C)c1 | -0.4% | -3.2% | 13µM* | 0.2% | 2.4%
COc1ccccc1CCNC(=O)c1ccc(NC(=O)N2CC(C)Sc3ccccc32)cc1 (centres undefined) | 0.9% | / | 20.6µM* | / | 0.2%
COc1ccc(N(Cc2cccs2)C(=O)COc2cc(C)c(Cl)c(C)c2)cc1 | -0.3% | / | ? | / | -1.2%
CN1CCc2nc(NC(=O)c3cccc(S(=O)(=O)N4CCc5ccccc54)c3)sc2C1 | 0.5% | ? | -10.3% | ? | 4.7%
Cc1ccc(NC(=O)c2ccc3c(=O)n4c(nc3c2)CCCCC4)cc1F | 7.7% | -12.1% | 18.4µM* | -0.1% | ?
COc1ccc(C2C=C(c3ccccc3)Nc3nc(NS(=O)(=O)c4ccc(C)cc4)nn32)cc1 (centres undefined) | -0.6% | / | 18.4µM* | / | -0.8%
O=C(O)Cc1nnc(-c2cc3ccccc3[nH]2)s1 | / | / | ? | / | -0.9%
Cc1nnsc1S(=O)c1ccc(Cl)c(Cl)c1 (centres undefined) | 11.2µM* | -2.1% | -17.4% | -0.2% | -8.9%
Cc1ccc(S(=O)(=O)NCC(=O)NCc2ccncc2)cc1 | 0.1% | -14.0% | 1.8% | 3.5% | 0.6%
Cc1c(C(=O)Nc2ccc(F)cc2F)oc2ccc3c(c12)C(=O)CC(C)(C)O3 | -0.1% | / | 10.4% | / | -7.2%
Cc1ccc(Sc2cnn(-c3ccccc3)c(=O)c2Cl)cc1 | 5.01µM* | 10.3% | 6.1% | 0.5% | 0.6%
CCOc1ccc(/C=C/[N+](=O)[O-])c2ccccc12 | 8.8% | 0.5% | 25.9µM* | 0.5% | ?
Cc1ccc(C(NC(=O)NC(C)c2ccccc2)C(Cl)(Cl)Cl)cc1F (centres undefined) | 1.0% | 43.3% | 16.4µM* | -0.2% | ?
NC(N)=NC(=O)Cc1c(Cl)cccc1Cl | -0.3% | 11.3% | 8.2µM* | 0.1% | -9.3%
O[C@H]1C[C@H](c2ccccc2)N(CC2CCCCC2)C[C@@H]1n1cc(C2CC2)nn1 | -5.6% | / | / | / | /
CC(=O)Nc1ccc(S(=O)(=O)Oc2ccc(C(=S)N3CCCCC3)cc2)cc1 | 0.5% | -2.8% | 20.6µM* | 6.3% | -16.9%
CCN(CC)S(=O)(=O)c1cccc(C(=O)Nc2ccccc2C(=O)Nc2ccc(OC)cc2)c1 | 0.5% | / | / | / | 10.9%
CCSC1=C(C#N)C(c2cccs2)C(C(=O)OC)=C(C)N1 (centres undefined) | 2.6% | 1.0% | 23.1µM* | -2.7% | ?
CC(=O)c1cccc(NS(=O)(=O)c2ccc3[nH]c4c(c3c2)CCCCC4)c1 | -2.8% | / | 16.4µM* | / | -17.6%
CCCC(=O)NC(c1ccc(Cl)cc1)c1ccc2cccnc2c1O (centres undefined) | -0.3% | 18.5% | ? | -0.9% | -16.4%
Cn1c(/C=C/c2ccc([N+](=O)[O-])o2)nc2ccccc2c1=O | ? | 3.3% | 20.6µM* | 17.0% | ?
COc1ccc(NC(=O)CSc2oc(-c3ccc(F)cc3)nc2S(=O)(=O)c2ccc(C)cc2)c(OC)c1 | 0.7% | / | 4.4%[9.27 µM] | / | -1.9%
SMILES | Nrf2 activator | Rango dissoc inh | Nrf2 inh | Rango complex inh | A549 viability
CCOC(=O)CC(NC(=O)c1cc2cc(OC)ccc2oc1=O)c1ccc(OC)cc1 (centres undefined) | -0.6% | / | 9.6% | / | -1.5%
CCCCN(CCCC)S(=O)(=O)c1ccc(NS(=O)(=O)c2ccc(NC(C)=O)cc2)cc1 | 0.2% | -13.0% | 16.4µM* | 0.7% | -9.9%[1.84 µM]
Cc1c(/C=C2\SC(=O)N(CC(=O)Nc3ccc4c(c3)OCO4)C2=O)c2ccccc2n1C | 0.1% | 25.9µM*[inhibitor] | ? | ? | -24.8%
COc1ccc2[nH]c3c(NCc4ccco4)ncnc3c2c1 | 3.16µM* | -15.3% | ? | -3.5% | 6.7%
COc1cc(Cl)c(C)cc1Nc1nc2ccccc2c2nnc(C)n12 | 5.7% | / | ? | / | 5.0%
CCCCSCCCNC(=O)c1cn(C)c2ccc(S(=O)(=O)N3CCCCC3)cc2c1=O | -0.6% | / | 11.6% | / | 5.5%
Nc1ccc(C(=O)N2CCN(S(=O)(=O)c3ccc4c(c3)OCCCO4)CC2)cc1[N+](=O)[O-] | 0.7% | 21.9% | 25.9µM* | 9.9% | ?
COc1ccc(CCNc2ccc(N3C(=O)CC(C)C3=O)cc2[N+](=O)[O-])cc1OC (centres undefined) | 2.5% | -0.5% | 14.6µM* | 0.9% | -29.8%
Nc1cc2c3c(cccc3c1)C(=O)N(CCN1CCCC1)C2=O | 2.6% | ? | 13µM* | ? | ?
Nc1c(C(=O)NCCN2CCOCC2)c2nc3ccccc3nc2n1CCc1ccccc1F | 0.1% | ? | ? | ? | -7.6%
Cc1c(C(=O)NCc2ccco2)oc2ccccc12 | 14.1µM* | 35.4% | 2.5% | 2.0% | 4.9%
COc1ccc(-n2cnc3c(c2=N)C(c2cccc(OC)c2)c2c(ccc4ccccc24)O3)cc1 (centres undefined) | / | / | ? | / | -3.8%
O=C(c1ccc2c(=O)n(CCc3ccccc3)c(=O)[nH]c2c1)N1CCN(c2ccc(Cl)cc2)CC1 | 0.8% | / | ? | / | 4.1%
Cc1nc2cc(NS(=O)(=O)c3ccccc3F)ccc2s1 | 0.2% | 16.0% | -10.6% | -2.3% | 0.1%
CCN(CC)CCOc1ccc2c(c1)C(=NO)c1cc(OCCN(CC)CC)ccc1-2 | 2.8% | 0.0% | ? | 1.2% | 8.2µM*
CCc1nn2c(=O)c(S(=O)(=O)Nc3ccc(C)cc3C)c(C)nc2s1 | 1.4% | / | -10.7% | / | -2.0%
O=C(N/N=C/c1sc(N2CCOCC2)nc1-c1ccccc1)c1ccccc1O | -0.2% | ? | 16.4µM* | ? | 23.1µM*
COc1cc2[nH]c(=S)nc(NC3CCCCCC3)c2cc1OC | 8.7% | 5.0% | 1.4% | 0.0% | 1.8%
CCCCCN(C(=O)CCC(=O)OCC(=O)N(C)c1ccccc1)c1c(N)n(CCCC)c(=O)[nH]c1=O | -0.5% | -11.9% | -2.0% | -0.2% | -0.3%
